This is an account of results in article PMC5540273 (PLoS ONE, 2017).

Holding throughout (conditions): concentration: 1 μM,replicates: in singlicate; n = 1
Assay [1] has as its system T1, NIM1.
T1 construct: gene MGC42105

In assay [2] the test system is NLK.
Assay [3] concerns T2, OSR1.
T2 construct: gene OXSR1

The test system of assay [4] is PAK1.
Assay [5] deals with PAK2.
Assay [6] relates to PAK3.
The test system of assay [7] is PAK4.
The subject of assay [8] is PAK6.
The test system of assay [9] is PAK7.
Assay [10] concerns T3, PCTK1.
T3 construct: gene CDK16

For assay [11], the system named is T4, PCTK2.
T4 construct: gene CDK17

Assay [12] concerns T5, PCTK3.
T5 construct: gene CDK18

Assay [13] has as its system PDGFRA.
The subject of assay [14] is PDGFRB.
Assay [15] deals with PDPK1.
Assay [16] relates to PFTAIRE2.
In assay [17] the test system is T6, PFTK1.
T6 construct: gene CDK14

Assay [18] concerns PHKG1.
Assay [19] concerns PHKG2.
The subject of assay [20] is PIK3C2B.
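Also: KINOMEscan kinase panel screen.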

Take `C[C@@H]1CNc2c(sc3ccc4nc(-c5ccncc5)ccc4c23)C(=O)N1`: the “%Inh” value in assay [1] turned out to be 0%; in assay [2] it was 0%; in assay [3], 9%; in [4], 0%; in assay [5] it was 5%; in assay [6] it was 9%. Further, the “%Inh” value in assay [7] is 24%; in [8], 9%; in assay [9], 0%; in [10], 0%; in assay [11], 6%; in assay [12] it was 0%. Further, the “%Inh” value in assay [13] came to 72%; in [14] it was 56%; in [15], 0%; in assay [16], 0%; in assay [17], 0%; in [18], 39%. Further, the “%Inh” value in assay [19] is recorded as 55%; in [20], 0%.

As for `CS(=O)(=O)c1cccc(CNc2nc(Nc3ccc4c(c3)[C@@H]3C[C@@H]4CNC3=O)ncc2C(F)(F)F)c1`, the “%Inh” value in assay [1] was determined as 0%; in assay [2], 0%; in assay [3], 48%; in assay [4], 5%; in assay [5], 12%; in [6], 0%. The “%Inh” value in assay [7] is 0%; in [8], 18%; in assay [9] it was 20%; in assay [10], 0%; in assay [11], 0%; in [12] it was 0%. Further, the “%Inh” value is on record as 9% in assay [13]; 73% in assay [14]; 0% in assay [15]; 18% in [16]; 0% in assay [17]; 0% in assay [18]. Further, the “%Inh” value in assay [19] and in [20] was 0% in each case.

Regarding `Cc1ccc(CC(=O)N2CCc3cc(-c4cn(C)c5ncnc(N)c45)ccc32)cc1` [GSK2634758], the “%Inh” value is on record as 13% in assay [1]; 1% in [2]; 0% in assay [3]; 0% in assay [4]; 0% in assay [5]; 49% in assay [6]. Besides, the “%Inh” value in assay [7] is 0%; in assay [8], 100%; in [9], 0%; in assay [10], 0%; in assay [11], 0%; in [12], 0%. Further, the “%Inh” value is reported as 39% in assay [13]; 96.4% in assay [14]; 57% in [15]; 9% in [16]; 17% in assay [17]; 0% in assay [18]. Further, the “%Inh” value stood at 0% in assay [19] and 40% in assay [20].

Turning to `O=C(Nc1cccc(Oc2ccc3nccn3n2)c1)Nc1cccc(C(F)(F)F)c1`, the “%Inh” value in assay [1] is 14%; in assay [2], 19%; in [3] it was 0%; in assay [4], 0%; in assay [5] it was 0%; in [6] it was 0%. In addition, the “%Inh” value is recorded as 0% in [7]; 5% in assay [8]; 0% in assay [9]; 0% in assay [10]; 0% in assay [11]; 8% in [12]. Also, the “%Inh” value in assay [13] is recorded as 99.8%; in [14], 100%; in [15], 0%; in assay [16] it was 0%; in assay [17], 1%; in assay [18], 14%. Further, the “%Inh” value in assay [19] worked out at 0%; in assay [20] it was 12%.

With `C[C@@H]1CNc2c(sc3ccc4nc(-c5ccc(O)cc5)ccc4c23)C(=O)N1`, the “%Inh” value in assay [1] is 26%; in assay [2] it was 8%; in assay [3] it was 0%; in assay [4] it was 20%; in assay [5] it was 32%; in assay [6], 0%. The “%Inh” value in assay [7] was 9%; in assay [8], 17%; in assay [9], 0%; in assay [10], 0%; in assay [11] it was 0%; in [12], 4%. Moreover, the “%Inh” value in assay [13] is on record as 42%; in [14], 56%; in assay [15], 0%; in assay [16] it was 18%; in assay [17], 8%; in [18], 31%. Besides, the “%Inh” value was determined as 0% in assay [19] and 16% in assay [20].

Turning to `Cc1cccc2c(-c3ccncc3)c(-c3ccc(F)cc3)nn12.Cl` [GW461487], the “%Inh” value is given as 10% in assay [1]; 65% in [2]; 0% in assay [3]; 24% in assay [4]; 8% in assay [5]; 100% in assay [6]. Also, the “%Inh” value in assay [7], in assay [8], in [9], in assay [10], in assay [11] and in [12] was 0% throughout. In addition, the “%Inh” value was found to be 0% in assay [13]; 14% in [14]; 0% in [15]; 9% in [16]; 11% in assay [17]; 0% in assay [18]. For the same molecule, the “%Inh” value in assay [19] and in assay [20] was 0% each time.

Consider `CNC(=O)c1ccccc1Nc1nc(Nc2cccc(CS(C)(=O)=O)c2)ncc1C.O=CO` [GSK1520489], for which the “%Inh” value in assay [1] stood at 97.4%; in [2], 39%; in assay [3] it was 28%; in assay [4] it was 64%; in assay [5], 52%; in assay [6], 97.8%. Also, the “%Inh” value in [7] is 55%; in assay [8], 79%; in assay [9], 85%; in assay [10] it was 6%; in [11] it was 0%; in [12], 18%. For the same molecule, the “%Inh” value in [13] is on record as 94%; in assay [14], 99.9%; in assay [15], 49%; in assay [16], 0%; in assay [17], 16%; in [18], 63%. The “%Inh” value was 49% in assay [19] and 0% in assay [20].

Take `Cc1ccc(Nc2ccnc(Nc3ccc4c(c3)CS(=O)(=O)C4)n2)cc1O.Cl` [GW579362]: the “%Inh” value came to 17% in assay [1]; 97.5% in assay [2]; 46% in [3]; 26% in assay [4]; 29% in assay [5]; 20% in assay [6]. Moreover, the “%Inh” value worked out at 0% in [7]; 28% in assay [8]; 56% in assay [9]; 17% in assay [10]; 35% in assay [11]; 16% in [12]. The “%Inh” value in assay [13] is 92.8%; in assay [14], 100%; in assay [15], 38%; in assay [16], 15%; in assay [17] it was 27%; in assay [18] it was 0%. The “%Inh” value worked out at 1% in [19] and 4% in assay [20].

For the molecule `O=C(Nc1ccccc1)c1cccc(Oc2ccc3nccn3n2)c1`, the “%Inh” value was 1% in assay [1]; 0% in [2]; 0% in assay [3]; 0% in [4]; 0% in assay [5]; 5% in assay [6]. Moreover, the “%Inh” value in [7] is listed as 0%; in [8] it was 9%; in [9] it was 0%; in assay [10], 0%; in [11] it was 0%; in assay [12], 38%. In addition, the “%Inh” value was 66% in assay [13]; 99.3% in [14]; 0% in assay [15]; 0% in assay [16]; 38% in assay [17]; 15% in assay [18]. For the same molecule, the “%Inh” value in assay [19] and in [20] was 0% throughout.
